# Measured values published in the supplement of paper PMC10849652.
# Of roughly 8,800 targets only a part is listed; those with a hit were picked by preference. About 0.5% of all pairs of compound and target were hits.
# Compound: CNC(=O)c1ccc(Nc2ncc(C(F)(F)F)c(NCc3nccnc3N(C)S(C)(=O)=O)n2)cc1 [defactinib]
# Test: log2 fold change, soluble protein after heating vs DMSO (PISA); higher = thermal stabilisation; K562 lysate, 10 uM; active = over 0.2 and 3.5 SD of the protein, either way, in both replicates (recomputed)
# In short: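 K562 pellets were dounce-homogenised in PBS pH 7.4 containing 1 mM MgCl2, and the crude extract, at 1 mg/mL protein, was exposed to 10 μM compound for 30 min. Aliquots were heated for 3 min across 48°C-58°C, pooled, brought to 0.5% NP-40 at 4°C and spun at 21,000xg for 90 min, with the supernatant taken as soluble protein. TMTpro 16plex LC-MS/MS with equalised channel sums quantified that protein. Values are log-two fold changes in thermal stability relative to solvent controls, taken from duplicates.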
# Sequence of UniProt Q8IXH7 (Q8IXH7 whole entry, looked up): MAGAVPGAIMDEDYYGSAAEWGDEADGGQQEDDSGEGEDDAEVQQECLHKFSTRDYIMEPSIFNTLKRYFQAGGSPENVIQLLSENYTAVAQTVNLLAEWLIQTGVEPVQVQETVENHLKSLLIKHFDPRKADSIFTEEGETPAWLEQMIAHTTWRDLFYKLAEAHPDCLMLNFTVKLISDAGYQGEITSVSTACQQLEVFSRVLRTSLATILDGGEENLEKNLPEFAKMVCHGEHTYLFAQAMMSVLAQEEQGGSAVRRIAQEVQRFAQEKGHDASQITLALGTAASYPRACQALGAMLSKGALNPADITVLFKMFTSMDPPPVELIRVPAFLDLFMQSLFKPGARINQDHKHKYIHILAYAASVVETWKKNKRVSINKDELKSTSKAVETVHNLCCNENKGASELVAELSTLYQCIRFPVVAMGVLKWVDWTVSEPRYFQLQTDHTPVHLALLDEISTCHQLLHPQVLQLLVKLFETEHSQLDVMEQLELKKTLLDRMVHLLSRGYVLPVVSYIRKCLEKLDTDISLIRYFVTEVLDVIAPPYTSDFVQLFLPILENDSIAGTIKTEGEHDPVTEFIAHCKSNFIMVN
# Sequence of UniProt Q4G0N4 (Q4G0N4 whole entry, looked up): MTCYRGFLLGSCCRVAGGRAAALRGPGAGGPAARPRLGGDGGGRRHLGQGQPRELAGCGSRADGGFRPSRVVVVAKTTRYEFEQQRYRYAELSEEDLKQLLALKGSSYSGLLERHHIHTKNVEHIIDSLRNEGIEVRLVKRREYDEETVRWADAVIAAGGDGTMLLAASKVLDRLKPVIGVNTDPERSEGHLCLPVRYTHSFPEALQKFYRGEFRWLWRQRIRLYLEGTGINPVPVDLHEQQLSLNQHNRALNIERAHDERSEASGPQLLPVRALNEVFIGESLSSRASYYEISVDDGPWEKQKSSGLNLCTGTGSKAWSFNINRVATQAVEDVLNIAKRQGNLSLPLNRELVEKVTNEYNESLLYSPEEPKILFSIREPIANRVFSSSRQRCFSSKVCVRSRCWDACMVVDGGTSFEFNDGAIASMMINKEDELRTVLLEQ
# Sequence of UniProt Q8TEW0 (Q8TEW0 whole entry, looked up): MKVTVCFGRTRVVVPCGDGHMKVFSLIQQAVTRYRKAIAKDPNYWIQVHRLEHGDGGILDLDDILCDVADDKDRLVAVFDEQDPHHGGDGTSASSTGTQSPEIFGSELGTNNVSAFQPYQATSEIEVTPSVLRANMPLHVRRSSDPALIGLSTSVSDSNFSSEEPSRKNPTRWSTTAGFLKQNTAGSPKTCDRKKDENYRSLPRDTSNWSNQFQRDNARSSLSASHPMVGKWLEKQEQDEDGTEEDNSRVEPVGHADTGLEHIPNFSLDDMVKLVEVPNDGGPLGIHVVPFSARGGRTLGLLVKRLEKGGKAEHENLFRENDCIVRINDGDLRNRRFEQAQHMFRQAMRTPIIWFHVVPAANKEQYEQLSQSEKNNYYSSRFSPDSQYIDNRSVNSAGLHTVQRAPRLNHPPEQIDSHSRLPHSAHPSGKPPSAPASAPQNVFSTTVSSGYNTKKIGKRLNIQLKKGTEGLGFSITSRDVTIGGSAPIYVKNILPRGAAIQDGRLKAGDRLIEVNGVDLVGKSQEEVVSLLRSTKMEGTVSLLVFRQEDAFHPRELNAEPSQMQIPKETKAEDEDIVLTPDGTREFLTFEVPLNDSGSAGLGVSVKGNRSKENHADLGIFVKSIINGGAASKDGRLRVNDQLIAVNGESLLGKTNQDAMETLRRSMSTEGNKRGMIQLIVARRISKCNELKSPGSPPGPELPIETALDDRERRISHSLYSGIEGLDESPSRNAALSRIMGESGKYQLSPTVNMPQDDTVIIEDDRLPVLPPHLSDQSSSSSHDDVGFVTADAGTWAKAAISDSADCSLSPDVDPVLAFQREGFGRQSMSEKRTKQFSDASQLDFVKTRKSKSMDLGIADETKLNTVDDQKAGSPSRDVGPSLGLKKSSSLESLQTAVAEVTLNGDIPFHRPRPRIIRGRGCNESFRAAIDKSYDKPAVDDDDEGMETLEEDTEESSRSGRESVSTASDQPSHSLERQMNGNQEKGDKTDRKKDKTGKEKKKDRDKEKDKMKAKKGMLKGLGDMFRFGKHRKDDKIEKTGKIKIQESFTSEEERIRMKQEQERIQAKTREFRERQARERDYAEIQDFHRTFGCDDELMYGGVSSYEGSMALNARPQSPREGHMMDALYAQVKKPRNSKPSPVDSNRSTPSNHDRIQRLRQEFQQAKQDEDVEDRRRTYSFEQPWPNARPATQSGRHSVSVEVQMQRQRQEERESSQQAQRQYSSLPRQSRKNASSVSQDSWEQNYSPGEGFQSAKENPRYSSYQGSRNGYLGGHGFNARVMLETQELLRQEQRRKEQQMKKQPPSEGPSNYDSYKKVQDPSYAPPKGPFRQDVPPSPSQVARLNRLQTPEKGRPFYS
# Sequence of UniProt Q15843 (Q15843 whole entry, looked up): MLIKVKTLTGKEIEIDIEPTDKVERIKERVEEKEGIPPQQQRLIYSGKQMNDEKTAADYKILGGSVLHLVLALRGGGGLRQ
# Sequence of UniProt O60313 (O60313 whole entry, looked up): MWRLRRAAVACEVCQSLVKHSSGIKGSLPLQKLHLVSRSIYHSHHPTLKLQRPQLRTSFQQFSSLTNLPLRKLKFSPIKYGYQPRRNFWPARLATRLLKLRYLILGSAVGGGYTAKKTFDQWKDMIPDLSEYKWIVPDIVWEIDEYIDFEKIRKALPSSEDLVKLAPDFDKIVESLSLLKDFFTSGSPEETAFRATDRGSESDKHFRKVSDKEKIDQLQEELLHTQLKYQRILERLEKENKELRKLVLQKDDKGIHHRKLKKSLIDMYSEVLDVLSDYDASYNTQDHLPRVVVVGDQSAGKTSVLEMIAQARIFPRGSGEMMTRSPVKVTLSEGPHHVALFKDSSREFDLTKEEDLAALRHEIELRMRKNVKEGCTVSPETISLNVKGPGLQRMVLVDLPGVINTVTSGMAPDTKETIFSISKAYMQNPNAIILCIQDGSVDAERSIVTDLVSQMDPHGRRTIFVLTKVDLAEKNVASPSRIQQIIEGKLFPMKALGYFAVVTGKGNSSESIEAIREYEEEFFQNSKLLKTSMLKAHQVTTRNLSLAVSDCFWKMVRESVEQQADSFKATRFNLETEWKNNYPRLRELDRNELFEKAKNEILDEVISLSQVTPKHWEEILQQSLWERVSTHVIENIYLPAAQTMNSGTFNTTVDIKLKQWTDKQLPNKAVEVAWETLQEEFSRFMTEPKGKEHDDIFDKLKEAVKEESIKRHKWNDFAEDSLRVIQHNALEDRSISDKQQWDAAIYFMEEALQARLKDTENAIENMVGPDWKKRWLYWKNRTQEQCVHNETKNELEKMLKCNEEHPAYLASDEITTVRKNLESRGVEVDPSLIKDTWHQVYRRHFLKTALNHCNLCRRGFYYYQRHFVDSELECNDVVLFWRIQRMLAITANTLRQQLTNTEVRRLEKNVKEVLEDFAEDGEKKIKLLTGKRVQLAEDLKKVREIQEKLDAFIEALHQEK
# Sequence of UniProt P42695 (P42695 whole entry, looked up): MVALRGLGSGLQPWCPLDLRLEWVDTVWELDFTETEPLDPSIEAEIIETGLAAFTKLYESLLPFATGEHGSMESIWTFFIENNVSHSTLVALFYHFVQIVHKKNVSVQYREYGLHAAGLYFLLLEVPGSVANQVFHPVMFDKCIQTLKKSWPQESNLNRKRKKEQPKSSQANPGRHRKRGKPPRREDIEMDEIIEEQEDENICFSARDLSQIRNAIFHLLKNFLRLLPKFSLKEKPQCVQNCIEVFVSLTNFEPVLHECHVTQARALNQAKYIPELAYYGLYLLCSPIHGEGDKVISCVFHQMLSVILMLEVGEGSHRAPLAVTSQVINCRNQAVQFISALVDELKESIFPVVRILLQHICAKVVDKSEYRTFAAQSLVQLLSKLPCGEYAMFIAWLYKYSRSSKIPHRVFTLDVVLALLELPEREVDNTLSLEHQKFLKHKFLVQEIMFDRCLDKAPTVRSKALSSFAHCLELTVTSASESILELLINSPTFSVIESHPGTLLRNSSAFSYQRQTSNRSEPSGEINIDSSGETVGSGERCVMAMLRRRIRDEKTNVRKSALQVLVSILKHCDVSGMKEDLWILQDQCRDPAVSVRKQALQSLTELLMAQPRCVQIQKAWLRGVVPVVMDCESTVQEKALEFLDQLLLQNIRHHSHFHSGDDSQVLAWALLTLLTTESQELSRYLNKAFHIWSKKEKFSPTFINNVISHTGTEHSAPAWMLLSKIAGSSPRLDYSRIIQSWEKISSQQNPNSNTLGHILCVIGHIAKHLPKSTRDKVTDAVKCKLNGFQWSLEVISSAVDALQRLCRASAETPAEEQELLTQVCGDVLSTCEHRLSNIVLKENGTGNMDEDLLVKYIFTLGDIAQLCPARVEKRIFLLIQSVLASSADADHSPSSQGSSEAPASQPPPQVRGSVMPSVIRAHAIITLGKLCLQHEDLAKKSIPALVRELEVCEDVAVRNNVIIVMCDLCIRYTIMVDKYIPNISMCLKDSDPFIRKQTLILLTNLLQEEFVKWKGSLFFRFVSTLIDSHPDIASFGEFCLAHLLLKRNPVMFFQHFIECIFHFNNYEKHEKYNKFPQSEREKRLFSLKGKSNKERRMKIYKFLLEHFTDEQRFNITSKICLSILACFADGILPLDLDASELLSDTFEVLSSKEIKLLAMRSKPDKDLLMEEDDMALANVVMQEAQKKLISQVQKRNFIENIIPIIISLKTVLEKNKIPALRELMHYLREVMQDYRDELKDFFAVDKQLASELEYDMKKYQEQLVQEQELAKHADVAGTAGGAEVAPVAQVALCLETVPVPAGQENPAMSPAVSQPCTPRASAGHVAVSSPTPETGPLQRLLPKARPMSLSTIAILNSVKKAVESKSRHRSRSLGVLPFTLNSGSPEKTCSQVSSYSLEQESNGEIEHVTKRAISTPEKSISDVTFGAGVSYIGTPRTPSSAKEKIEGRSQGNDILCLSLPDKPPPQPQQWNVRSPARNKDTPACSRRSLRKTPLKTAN
row,Target,log2 fold change
1,NUMBL (UniProt Q9Y6R0),-0.218 (inactive)
2,OPA1 isoform 2 (UniProt O60313),-0.013 (inactive)
3,MTHFD1L (UniProt B7ZM99),0.034 (inactive)
4,PARD3 (UniProt Q8TEW0),0.144 (inactive)
5,NACC1 (UniProt Q96RE7),-0.01 (inactive)
6,NEDD8 (UniProt Q15843),0.019 (inactive)
7,PANK4 (UniProt Q9NVE7),0.01 (inactive)
8,NAA35 (UniProt Q5VZE5),0.034 (inactive)
9,OGFR (UniProt Q9NZT2),-0.015 (inactive)
10,MTMR6 (UniProt Q9Y217),-0.042 (inactive)
11,OTC (UniProt P00480),-0.188 (inactive)
12,NELFCD (UniProt Q8IXH7),0.041 (inactive)
13,NFATC2IP (UniProt Q8NCF5),0 (inactive)
14,NUDT4 isoform 2 (UniProt Q9NZJ9),-0.07 (inactive)
15,NADK2 (UniProt Q4G0N4),0 (inactive)
16,NUP98 (UniProt P52948),0.031 (inactive)
17,NR3C1 isoform 3 (UniProt P04150),0.021 (inactive)
18,PAXBP1 (UniProt Q9Y5B6),0.005 (inactive)
19,NCAPD3 (UniProt P42695),0.017 (inactive)
20,NPLOC4 isoform 2 (UniProt Q8TAT6),-0.007 (inactive)
21,N4BP2 (UniProt Q86UW6),0.021 (inactive)
22,NCAPD2 (UniProt Q15021),0.002 (inactive)
23,NCAPG (UniProt Q9BPX3),0.024 (inactive)
